About 83,000 compounds went through this panel and 20% of them were active in at least one assay; those are over-represented in the sample as a whole.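 For each line, cells grew in 96-well plates with the test compound present at a single concentration for 48 hours.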 A number with no mark means an inactive call. Calls of active or inactive are those of the source. How the source made its calls: active means growth percent below 10; inactive means the rest.

Test systems include NCI-H23 lung; NCI-H226 lung; NCI-H322M lung; HOP-62 NSCLC; NCI-H460 lung; HOP-92 NSCLC; NCI-H522 lung; 786-0 renal; COLO 205 colon; DU-145 prostate; K-562 leukemia; MALME-3M melanoma; MDA-MB-231 breast; RXF 393 renal; SF-268 CNS; SF-295 CNS; SF-539 CNS; UACC-257 melanoma; M14 melanoma.
Test in all cases: NCI-60 one-dose screen, 48 h (100 = growth as untreated, 0 = no growth, -100 = all killed)
Settings in all cases: 10 µM unless noted

Turning to `CSc1nc(N)c2c(n1)NC(c1ccccc1)C1CCc3ccccc3C1=N2` (stereo not drawn), the growth is 39.4% in the assay with NCI-H23 lung; 77.6% in the assay with NCI-H226 lung; 112% in the assay on NCI-H322M lung; 64.4% in the assay with HOP-62 NSCLC; 57.3% with NCI-H460 lung; 51.2% in the assay with HOP-92 NSCLC. For the same compound, the growth is 45.9% with NCI-H522 lung; 69.2% in the assay with 786-0 renal; 78.6% in the assay on COLO 205 colon; 74.5% in the assay on DU-145 prostate; 47.7% with K-562 leukemia; 113% with MALME-3M melanoma. In addition, the growth in the assay with MDA-MB-231 breast was 71.9%; in the assay on RXF 393 renal, 84.4%; with SF-268 CNS it was 60.1%; with SF-295 CNS, 41.7%; with SF-539 CNS, 102%; in the assay on UACC-257 melanoma, 88.7%. The growth with M14 melanoma is 55.7%.
With `COC(=O)c1c(C(=O)OC)c2ccc3c4ncccc4ccc3n2c1C(=O)c1ccc(C)cc1`, the growth is 101% with NCI-H23 lung; 96.6% with NCI-H226 lung; 90.7% with NCI-H322M lung; 76.7% with HOP-62 NSCLC; 101% in the assay on NCI-H460 lung; 91.7% in the assay on HOP-92 NSCLC. The growth with NCI-H522 lung was 68%; in the assay with 786-0 renal, 91%; with COLO 205 colon, 98.8%; in the assay on DU-145 prostate it was 98.7%; with K-562 leukemia, 85.8%; with MALME-3M melanoma it was 89.7%. Further, the growth with MDA-MB-231 breast is 84.1%; with RXF 393 renal, 106%; in the assay on SF-268 CNS it was 98.5%; with SF-295 CNS, 87.7%; in the assay on SF-539 CNS, 97.6%; in the assay with UACC-257 melanoma it was 95.2%. Besides, the growth in the assay with M14 melanoma is 90.1%.
As to `Clc1nc(N2CCC[N+]3(CC2)CC[N+]2(CCCNCC2)CC3)nc(N2CCC[N+]3(CC2)CC[N+]2(CCCNCC2)CC3)n1` (stereo not drawn), the growth was 89.2% with NCI-H23 lung; 68.4% in the assay with NCI-H226 lung; 99.7% in the assay on NCI-H322M lung; 91.1% in the assay with HOP-62 NSCLC; 76.8% in the assay on NCI-H460 lung; 131% with HOP-92 NSCLC. Also, the growth in the assay with NCI-H522 lung was 94%; in the assay with 786-0 renal, 72.8%; with COLO 205 colon, 106%; in the assay on DU-145 prostate, 91%; in the assay on K-562 leukemia, 104%; in the assay with MALME-3M melanoma, 3.84% (active). The growth in the assay with MDA-MB-231 breast is 86.5%; with RXF 393 renal, 100%; with SF-268 CNS, 76.8%; with SF-295 CNS, 104%; with SF-539 CNS it was 87.5%; with UACC-257 melanoma, 81.3%. The growth in the assay on M14 melanoma is 103%.
With `O=C(Nc1cccc(Cn2c(=O)[nH]c3ccc(Oc4ncccn4)cc3c2=O)c1)c1cccc(Cl)c1`, the growth in the assay on NCI-H23 lung was 48.6%; with NCI-H226 lung it was 68.6%; in the assay on NCI-H322M lung it was 75.5%; in the assay on HOP-62 NSCLC, 79.3%; in the assay with NCI-H460 lung it was 57.7%; in the assay with HOP-92 NSCLC it was 75.4%. Moreover, the growth was 61.5% with NCI-H522 lung; 65.8% in the assay with 786-0 renal; 71.9% in the assay with COLO 205 colon; 56.5% with DU-145 prostate; 27.1% with K-562 leukemia; 79.5% in the assay on MALME-3M melanoma. Also, the growth with MDA-MB-231 breast was 72.6%; in the assay on RXF 393 renal, 81.1%; in the assay with SF-268 CNS it was 55.6%; in the assay on SF-295 CNS it was 45.5%; in the assay with SF-539 CNS, 71.3%; in the assay on UACC-257 melanoma it was 44%. Besides, the growth in the assay on M14 melanoma is 70%.
For `Cc1cc(C)n(C(=O)CSc2nc3sc4c(c3c(=O)n2-c2ccccc2)CCCCC4)n1`, the growth in the assay with NCI-H23 lung was 91.6%; with NCI-H226 lung, 98.1%; in the assay with NCI-H322M lung, 99.1%; in the assay with HOP-62 NSCLC, 96.3%; in the assay on NCI-H460 lung it was 103%; with HOP-92 NSCLC it was 95.1%. The growth is 85.8% in the assay with NCI-H522 lung; 108% with 786-0 renal; 115% in the assay on COLO 205 colon; 106% in the assay on DU-145 prostate; 97.1% in the assay on K-562 leukemia; 107% in the assay on MALME-3M melanoma. Moreover, the growth in the assay on MDA-MB-231 breast was 108%; in the assay with RXF 393 renal, 99.9%; in the assay on SF-268 CNS, 104%; in the assay on SF-295 CNS, 101%; in the assay on SF-539 CNS, 105%; with UACC-257 melanoma, 96.7%. Also, the growth in the assay with M14 melanoma was 113%.
In the case of `CS(=O)(=O)Nc1cc(-c2ccc3ncnc(Nc4cccc(Cl)c4)c3c2)cnc1Cl`, the growth was 6.5% (active) in the assay on NCI-H23 lung; 11.8% in the assay with NCI-H226 lung; 1.07% (active) with NCI-H322M lung; 3.9% (active) in the assay on HOP-62 NSCLC; 7.81% (active) in the assay with NCI-H460 lung; -22.5% (active) with HOP-92 NSCLC. Further, the growth in the assay on NCI-H522 lung is 2.07% (active); in the assay with 786-0 renal it was 5.7% (active); in the assay with COLO 205 colon it was -49.4% (active); with DU-145 prostate, 14.5%; in the assay on K-562 leukemia, 18.9%; in the assay on MALME-3M melanoma, -25.7% (active). Moreover, the growth with MDA-MB-231 breast is 7.96% (active); in the assay on RXF 393 renal it was -44% (active); in the assay on SF-268 CNS it was 13.9%; with SF-295 CNS it was -22.6% (active); with SF-539 CNS, -22% (active); with UACC-257 melanoma, -3.23% (active). In the assay on M14 melanoma, the growth is -2.15% (active).
With `Cn1ncc(CC(=O)O)c1-n1nnc2cc(Cl)ccc2c1=O`, the growth was 102% in the assay on NCI-H23 lung; 95.2% in the assay on NCI-H226 lung; 80.3% in the assay with NCI-H322M lung; 105% in the assay with HOP-62 NSCLC; 108% in the assay on NCI-H460 lung; 105% in the assay on HOP-92 NSCLC. The growth is 97.3% in the assay with NCI-H522 lung; 96.6% with 786-0 renal; 118% in the assay on COLO 205 colon; 109% with DU-145 prostate; 98.4% in the assay with K-562 leukemia; 93.9% in the assay with MALME-3M melanoma. Also, the growth is 94.5% in the assay with MDA-MB-231 breast; 114% with RXF 393 renal; 103% with SF-268 CNS; 91.7% with SF-295 CNS; 96.7% in the assay with SF-539 CNS; 100% in the assay on UACC-257 melanoma. Further, the growth in the assay with M14 melanoma was 100%.

The record behind these values is PubChem BioAssay (NCI).
